The values that follow come from ChEMBL document CHEMBL1961873, “Compounds: GSK PKIS; Assays: Nanosyn kinase panel” (2012).

Test [1] concerns the target Serine/threonine-protein kinase 26 (Homo sapiens) (UniProt Q9P289). The settings on record: at 1 µM.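 Note: mean inhibition of MST4 kinase activity, reported from the GSK PKIS inhibitor-set screening panel.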
Test [2] addresses Serine/threonine-protein kinase PAK 1 (Homo sapiens) (UniProt Q13153). As to conditions: at 0.1 µM.
Test [3] has the same target. As to conditions: at 1 µM.
Test [4] addresses Serine/threonine-protein kinase PAK 2 (Homo sapiens) (UniProt Q13177). The settings on record: at 0.1 µM.
Test [5] has the same target. The settings on record: at 1 µM.
In test [6] the target is Serine/threonine-protein kinase PAK 3 (Homo sapiens) (UniProt O75914). As to conditions: at 0.1 µM.
The target is the same in test [7]. The settings on record: at 1 µM.
The target of test [8] is Serine/threonine-protein kinase PAK 5 (Homo sapiens) (UniProt Q9P286). As to conditions: at 0.1 µM.
Test [9] has the same target. The settings on record: at 1 µM.
Test [10] concerns the target Serine/threonine-protein kinase PAK 6 (Homo sapiens) (UniProt Q9NQU5). As to conditions: at 0.1 µM.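 Note: mean PAK6 inhibition reported from the GSK PKIS screen.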

Serine/threonine-protein kinase PAK 3 (Homo sapiens), sequence (O75914 whole entry, looked up): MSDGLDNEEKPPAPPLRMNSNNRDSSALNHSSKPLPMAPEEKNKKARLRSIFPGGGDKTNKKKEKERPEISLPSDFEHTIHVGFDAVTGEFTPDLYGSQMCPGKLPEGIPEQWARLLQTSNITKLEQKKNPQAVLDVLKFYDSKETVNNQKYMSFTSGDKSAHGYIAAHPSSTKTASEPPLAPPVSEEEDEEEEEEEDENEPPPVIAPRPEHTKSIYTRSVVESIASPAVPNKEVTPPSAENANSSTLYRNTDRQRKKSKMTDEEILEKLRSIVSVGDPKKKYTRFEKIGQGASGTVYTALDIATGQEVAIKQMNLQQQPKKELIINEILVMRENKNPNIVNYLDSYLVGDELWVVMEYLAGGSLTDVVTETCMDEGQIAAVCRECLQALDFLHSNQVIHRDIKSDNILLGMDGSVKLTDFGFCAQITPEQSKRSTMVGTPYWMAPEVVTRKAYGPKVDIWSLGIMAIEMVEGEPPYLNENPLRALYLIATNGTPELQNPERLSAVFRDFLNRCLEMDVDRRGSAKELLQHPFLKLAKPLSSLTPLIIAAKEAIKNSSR
Serine/threonine-protein kinase PAK 5 (Homo sapiens), sequence (Q9P286 whole entry, looked up): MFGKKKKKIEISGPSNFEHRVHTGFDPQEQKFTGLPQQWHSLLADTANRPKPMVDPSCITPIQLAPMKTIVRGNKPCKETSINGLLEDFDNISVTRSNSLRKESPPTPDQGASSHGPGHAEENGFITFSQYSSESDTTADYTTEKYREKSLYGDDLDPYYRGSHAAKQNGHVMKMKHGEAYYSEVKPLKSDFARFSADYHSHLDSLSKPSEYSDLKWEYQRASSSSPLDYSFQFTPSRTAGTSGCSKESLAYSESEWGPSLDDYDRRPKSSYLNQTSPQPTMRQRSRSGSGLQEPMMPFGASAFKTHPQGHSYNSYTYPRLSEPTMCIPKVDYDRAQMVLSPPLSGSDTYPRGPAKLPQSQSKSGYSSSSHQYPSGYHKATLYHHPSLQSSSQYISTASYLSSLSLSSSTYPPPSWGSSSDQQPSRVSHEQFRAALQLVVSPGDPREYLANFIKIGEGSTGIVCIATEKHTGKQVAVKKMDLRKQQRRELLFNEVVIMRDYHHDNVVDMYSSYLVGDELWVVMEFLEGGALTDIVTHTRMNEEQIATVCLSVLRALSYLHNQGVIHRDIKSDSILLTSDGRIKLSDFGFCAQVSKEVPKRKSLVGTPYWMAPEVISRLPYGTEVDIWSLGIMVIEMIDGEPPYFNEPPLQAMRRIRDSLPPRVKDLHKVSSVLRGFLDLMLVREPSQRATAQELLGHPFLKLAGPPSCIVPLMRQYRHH
Serine/threonine-protein kinase PAK 6 (Homo sapiens), sequence (Q9NQU5 whole entry, looked up): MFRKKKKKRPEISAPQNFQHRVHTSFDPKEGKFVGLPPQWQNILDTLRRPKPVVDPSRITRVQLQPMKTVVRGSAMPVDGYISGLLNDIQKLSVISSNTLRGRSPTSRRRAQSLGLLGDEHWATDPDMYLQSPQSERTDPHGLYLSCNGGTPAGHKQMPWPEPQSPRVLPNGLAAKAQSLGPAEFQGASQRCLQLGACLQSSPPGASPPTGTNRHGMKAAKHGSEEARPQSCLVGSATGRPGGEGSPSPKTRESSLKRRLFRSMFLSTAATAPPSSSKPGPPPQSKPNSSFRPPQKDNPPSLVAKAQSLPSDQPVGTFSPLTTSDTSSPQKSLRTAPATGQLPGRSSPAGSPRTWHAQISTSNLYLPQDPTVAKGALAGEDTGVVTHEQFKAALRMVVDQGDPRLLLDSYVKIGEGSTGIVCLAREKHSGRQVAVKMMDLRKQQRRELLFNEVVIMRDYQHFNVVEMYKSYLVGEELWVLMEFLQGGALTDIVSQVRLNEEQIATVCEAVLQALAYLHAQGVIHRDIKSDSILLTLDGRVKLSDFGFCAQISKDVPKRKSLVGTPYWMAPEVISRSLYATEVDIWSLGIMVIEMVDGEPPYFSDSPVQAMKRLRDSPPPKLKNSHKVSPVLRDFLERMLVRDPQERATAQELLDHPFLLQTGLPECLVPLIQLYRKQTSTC
Serine/threonine-protein kinase 26 (Homo sapiens), sequence (Q9P289 2-416 limits assumed): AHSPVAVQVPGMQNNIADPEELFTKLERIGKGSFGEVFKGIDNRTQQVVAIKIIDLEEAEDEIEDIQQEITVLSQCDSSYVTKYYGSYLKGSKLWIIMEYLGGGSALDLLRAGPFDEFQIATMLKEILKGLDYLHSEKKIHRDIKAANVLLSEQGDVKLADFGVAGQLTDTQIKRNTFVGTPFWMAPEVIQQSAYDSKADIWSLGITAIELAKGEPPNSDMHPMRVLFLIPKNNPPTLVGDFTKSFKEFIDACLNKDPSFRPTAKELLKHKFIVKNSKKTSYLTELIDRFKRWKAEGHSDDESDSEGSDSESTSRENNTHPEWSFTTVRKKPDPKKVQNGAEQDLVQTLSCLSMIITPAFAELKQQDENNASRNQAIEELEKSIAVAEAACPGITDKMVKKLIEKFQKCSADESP
Serine/threonine-protein kinase PAK 1 (Homo sapiens), sequence (Q13153 whole entry): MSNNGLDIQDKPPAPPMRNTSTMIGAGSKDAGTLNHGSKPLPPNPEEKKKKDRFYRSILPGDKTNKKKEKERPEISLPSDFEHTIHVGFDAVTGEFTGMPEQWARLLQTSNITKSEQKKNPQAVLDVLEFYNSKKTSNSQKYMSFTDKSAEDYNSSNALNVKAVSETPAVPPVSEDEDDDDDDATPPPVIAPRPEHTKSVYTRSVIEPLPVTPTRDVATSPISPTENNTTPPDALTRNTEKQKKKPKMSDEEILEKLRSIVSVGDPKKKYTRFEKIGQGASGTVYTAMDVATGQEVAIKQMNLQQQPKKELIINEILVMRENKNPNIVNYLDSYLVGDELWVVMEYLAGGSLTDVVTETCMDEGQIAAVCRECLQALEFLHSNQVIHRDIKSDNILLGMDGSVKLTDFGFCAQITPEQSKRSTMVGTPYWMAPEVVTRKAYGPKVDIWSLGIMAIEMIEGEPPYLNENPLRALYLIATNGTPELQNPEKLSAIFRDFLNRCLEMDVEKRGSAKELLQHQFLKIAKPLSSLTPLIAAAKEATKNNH
Serine/threonine-protein kinase PAK 2 (Homo sapiens), sequence (Q13177 whole entry): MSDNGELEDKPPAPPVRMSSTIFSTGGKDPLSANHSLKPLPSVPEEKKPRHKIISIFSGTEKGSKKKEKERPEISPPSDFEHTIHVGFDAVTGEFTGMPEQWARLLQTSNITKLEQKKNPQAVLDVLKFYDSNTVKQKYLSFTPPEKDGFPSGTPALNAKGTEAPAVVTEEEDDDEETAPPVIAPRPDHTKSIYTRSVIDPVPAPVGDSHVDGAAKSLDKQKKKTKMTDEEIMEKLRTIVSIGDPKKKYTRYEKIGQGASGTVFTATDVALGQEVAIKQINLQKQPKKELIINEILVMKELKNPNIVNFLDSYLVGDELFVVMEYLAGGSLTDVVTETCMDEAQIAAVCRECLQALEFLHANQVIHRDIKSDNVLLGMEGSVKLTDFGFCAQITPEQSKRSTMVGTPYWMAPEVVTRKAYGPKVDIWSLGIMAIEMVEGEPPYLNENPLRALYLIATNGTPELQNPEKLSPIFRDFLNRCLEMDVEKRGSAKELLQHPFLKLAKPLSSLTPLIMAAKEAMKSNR

Consider `CS(=O)(=O)CCNCc1ccc(-c2ccc3ncnc(Nc4ccc(OCc5ccccc5)c(Br)c4)c3c2)o1`, for which the inhibition in [1] was -1.33%; in test [2], 5.64%; in test [3], 8.98%; in test [4], 0.93%; in [5], 1.63%; in test [6] it was 5.05%. Also, the inhibition is 4.4% in [7], 1.46% in [8], 0.13% in test [9] and -8.08% in [10].

Take `NS(=O)(=O)c1ccc(Nc2cc(-c3ccc(O)c(F)c3)n[nH]2)cc1`: the inhibition in test [1] was 3.14%; in [2], -5.59%; in [3], -0.83%; in test [4], -1.12%; in test [5], -1.29%; in test [6], -4.62%. Moreover, the inhibition in [7] is -3.25%; in [8], -6.87%; in test [9] it was -2.39%; in test [10], 1.44%.

Consider `Fc1ccc(-c2nc3n(c2-c2ccncc2)CCS3)cc1`, for which the inhibition in [1] is -1.08%; in test [2], 6.15%; in test [3] it was 8.39%; in test [4], 3.06%; in test [5], 1.6%; in [6], 4.5%. Besides, the inhibition in test [7] was 4.49%; in test [8], -6.84%; in test [9] it was -7.5%; in test [10], 9.34%.

On to `COc1ccc2cc(-c3c(-c4ccncc4)nc(-c4ccc(S(C)(=O)=O)cc4C)n3C)ccc2c1`, for which the inhibition was determined as 2.09% in test [1]; 9.36% in test [2]; 10% in test [3]; 2.04% in test [4]; 2.16% in [5]; 5.62% in [6]. Further, the inhibition in test [7] was 4.99%; in [8], -1.89%; in [9] it was 3.62%.

Take `COc1ccc2cc(-c3c(-c4ccncc4)nc(-c4ccc([S+](C)[O-])cc4C)n3C)ccc2c1` (stereo unspecified): the inhibition in test [1] was 3.65%; in test [2] it was -1.49%; in test [3] it was -0.86%; in [4], -1.29%; in test [5], -1.27%; in test [6], -0.99%. In addition, the inhibition is -1.45% in [7], -5.87% in test [8], 6.4% in test [9] and -2.81% in test [10].

In the case of `COc1cccc(/C=N/Nc2ncnc3c2cnn3-c2cccc(OC)c2)c1`, the inhibition in [1] is -1.93%; in [2] it was 7.47%; in test [3], 6.13%; in test [4], 1.74%; in [5], 1.26%; in test [6] it was 2.7%. The inhibition in test [7] was 4.34%; in test [8], 1.31%; in test [9], -2.49%; in [10], -3.17%.

In the case of `O=C1NC(=O)C(c2cccc(Cl)c2)=C1Nc1ccc(Cl)c(C(=O)O)c1`, the inhibition amounted to 0.53% in test [1]; 4.41% in test [2]; 6.62% in test [3]; 2.04% in test [4]; 0.87% in test [5]; 3.53% in [6]. Besides, the inhibition in [7] was 3.74%; in test [8], 0.06%; in test [9] it was 0.5%; in [10], -2.69%.

On to `Cc1ccc(C(=O)NC2CCC2)cc1-c1ccc(C(=O)NCC2CC2)cc1`, for which the inhibition in [1] was -4.44%; in test [2], 6.1%; in [3] it was 8.35%; in test [4], 2.22%; in test [5], 2.3%; in test [6], 3.41%. Further, the inhibition in [7] was 3.03%; in [8], -0.72%; in test [9] it was -2.79%; in [10] it was 3.05%.

Take `COc1ccc(C2=C(N3CCc4ccccc43)C(=O)NC2=O)cc1`: the inhibition in test [1] turned out to be 2.06%; in [2], 7.07%; in [3], 7.47%; in test [4] it was 1.61%; in test [5] it was 1.57%; in test [6], 4.96%. Also, the inhibition was 5.37% in test [7], 4.64% in test [8], 2.28% in test [9] and 3.36% in test [10].

For the compound `c1ccc(-c2n[nH]cc2-c2ccnc(-c3ccc(OCCN4CCOCC4)cc3)c2)nc1`, the inhibition in [1] is 2.93%; in test [2] it was -0.81%; in [3], 5.57%; in test [4], 1.69%; in test [5], 0.57%; in test [6] it was 3.54%. Moreover, the inhibition was 3.78% in test [7], -6.65% in test [8], 4.04% in [9] and 7.57% in test [10].

For the compound `O=C(Nc1n[nH]c2cc(-c3ccccc3)ccc12)C1CC1`, the inhibition in test [1] is -4.03%; in [2], 7.59%; in test [3], 7.76%; in test [4], 1.44%; in test [5] it was 2.41%; in test [6], 5.22%. Further, the inhibition is 6.01% in [7], 0.11% in test [8], -0.04% in test [9] and 5.51% in test [10].

On to `CNC(=O)c1cncc(/C=C/c2c(C)cccc2C)c1`, for which the inhibition in [1] is 2.22%; in [2], 0.04%; in test [3] it was 3.72%; in test [4] it was 1.52%; in test [5] it was -0.05%; in test [6] it was -0.14%. In addition, the inhibition amounted to 0.85% in test [7], 7.14% in [8] and 2.41% in [9].

On to `COc1cccc(-n2cnc3c(N/N=C/c4ccncc4)ncnc32)c1`, for which the inhibition was -2.88% in test [1]; 2.37% in test [2]; 1.58% in test [3]; -1.03% in test [4]; -0.99% in test [5]; -1.14% in test [6]. Moreover, the inhibition in test [7] was 0.31%; in [8], 6.09%; in [9], 10.8%; in test [10] it was 5.99%.

Consider `Cc1ccc(NC(=O)c2ccoc2)cc1-c1ccc(C(=O)NCC2CC2)cc1`, for which the inhibition in test [1] is -2.75%; in test [2] it was 3.52%; in test [3], 4.54%; in [4], 0.23%; in [5] it was -1.68%; in test [6], 2.22%. The inhibition in test [7] was 1.14%; in test [8], -1.43%; in [9], 2.58%; in test [10], -5.33%.

Consider `CCN(CC)Cc1ccc(Nc2nccc(-c3cnn4ncccc34)n2)cc1`, for which the inhibition turned out to be 0.74% in test [1]; 5.45% in test [2]; 9.08% in [3]; 1.19% in test [4]; 3.41% in test [5]; 4.82% in [6]. The inhibition in test [7] came to 6%; in test [8], 1.9%; in test [9], 5.43%.

Regarding `COc1cc(N2CCN(C(C)C)CC2)ccc1Nc1nc(Nc2ccc(F)cc2C(=O)NC[C@@H](O)CO)c2cc[nH]c2n1`, the inhibition in test [1] was -2.64%; in [2], 4.77%; in [3] it was 11.8%; in [4], 1.33%; in test [5], 1.54%; in test [6], 4.85%. Also, the inhibition in test [7] was 6.19%; in [8], 2.5%; in [9], -2.48%; in test [10], 5.3%.

For the compound `Cc1ccc(C(=O)NC(C)C)cc1-c1ccc(C(=O)NCC2CC2)cc1`, the inhibition in test [1] was 1.12%; in test [2], -1.5%; in [3] it was -0.84%; in [4], -1.39%; in test [5], -3.39%; in test [6], -3.81%. Besides, the inhibition in [7] was -3.2%; in test [8], -4.56%; in [9], -2.22%.

As a reminder, the inhibition is the drop in the measured response relative to a control, in per cent.
